From PubChem BioAssay AID1259421 (Broad Institute, 2018)
Where “and” joins values, the source holds several entries; their conditions need not be identical. Identical values can stand only once. Out of some 6,400 compounds screened, about 610 (9.5%) were called active. Rule as the data show it: active = activity change below about -70%; inconclusive = no clear call, values can overlap the other calls; inactive = above that. What follows is part of a selection rich in actives, with near analogues and random picks from the rest. The source holds several records for some structures; these can differ, active in one and inactive in another.

assay: T. gondii ME49Luc in HeLa cells, luciferase assay, 72 h, no IFN-y (AID 1259421); conditions: stronger effect = lower value, concentration not given here

| SMILES | activity change, negative = inhibition |
| --- | --- |
| C#C[C@]1(O)CCC2C3CCC4=CC(=O)CC[C@@H]4C3CC[C@@]21CC (stereo not given in full) | -16.7% (inactive) |
| C=C1/C(=C\C=C2\CCC[C@]3(C)[C@@H]([C@H](C)CCCC(C)C)CC[C@@H]23)C[C@@H](O)C[C@@H]1O | -54.9% (inactive) |
| Cc1ccc(NC(=O)c2ccc(CN3CCN(C)CC3)cc2)cc1Nc1nc(-c2cccnc2)cs1 | 47.7% (inactive) |
| Cc1ccc(-c2cc(C(F)(F)F)nn2-c2ccc(S(N)(=O)=O)cc2)cc1 | 17% (inactive) and 0.0196% (inactive) |
| Cc1c(C(=O)Nc2ccc(N3CCC(N4CCOCC4)CC3)c(C#N)c2)cnn1-c1ccc(Cl)cc1 | -92.1% (active) |
| CN1C2CC(OC(=O)C(CO)c3ccccc3)CC1C1OC12 (stereo not given) | 11.1% (inactive) |
| Oc1ccccc1-c1nnco1 | 11.7% (inactive) |
| CCC(=O)OCC(=O)[C@@]1(OC(=O)CC)[C@@H](C)C[C@H]2[C@@H]3CCC4=CC(=O)C=C[C@]4(C)[C@@]3(Cl)[C@@H](O)C[C@@]21C | -74.6% (active) and -1.83% (inactive) |
| CC(=O)c1ccc2c(c1)[C@@H]1C=CC[C@@H]1[C@H](c1cc3c(cc1Br)OCO3)N2 | -79.7% (active) |
| CC[C@@H]1C(=O)N(C)c2cnc(Nc3ccc(C(=O)NC4CCC(N5CCN(CC6CC6)CC5)CC4)cc3OC)nc2N1C(C)C (stereo not given in full) | -84.3% (active) |
| C#CC1(O)CCC2C3CCC4=Cc5oncc5CC4(C)C3CCC21C (stereo not given) | -93.9% (active) |
| COc1ccc2[nH]c(S(=O)Cc3ncc(C)c(OC)c3C)nc2n1 (stereo not given) | 29.4% (inactive) and 28.4% (inactive) |
| CC1(C)CC23C(=O)CCC(O)C2(C)CCC13 (stereo not given) | 11.7% (inactive) |
| CCC(=O)O[C@@]1(C(=O)CCl)[C@@H](C)C[C@H]2[C@@H]3C[C@H](F)C4=CC(=O)C=C[C@]4(C)[C@]3(F)[C@H](O)C[C@@]21C | 6.07% (inactive) |
| CC/C=C\C/C=C\C/C=C\CCCCCCCC(=O)O | 11.4% (inactive) |
| CCCCCCCCCCCCC/C=C/[C@@H](O)[C@H](COC1OC(CO)C(OC2OC(CO)C(OC3OC(CO)C(O)C(OC4OC(CO)C(O)C(O)C4O)C3NC(C)=O)C(OC3(C(=O)O)CC(O)C(NC(C)=O)C(C(O)C(O)CO)O3)C2O)C(O)C1O)NC(=O)CCCCCCCCCCCCCCCCC (stereo not given in full) | 8.33% (inactive) |
| Cn1cc(C(=O)OCC2CCN(CCNS(C)(=O)=O)CC2)c2ccccc21 | 1.88% (inactive) and 6.2% (inactive) |
| Cc1ccc(S(=O)(=O)c2ccc([N+](=O)[O-])o2)cc1 | 10.8% (inactive) |
| C[C@H](NC(=O)C(C)(C)Oc1ccc(C(F)(F)F)cn1)[C@@H](Cc1ccc(Cl)cc1)c1cccc(C#N)c1 | -17.6% (inactive) |
| CO[C@@]12[C@H](COC(N)=O)C3=C(C(=O)C(C)=C(N)C3=O)N1C[C@@H]1N[C@@H]12 | -10.9% (inactive) |
| OC1CCC(Nc2ncc3nc(Nc4c(F)cc(F)cc4F)n([C@H]4CCOC4)c3n2)CC1 (stereo not given in full) | -77.1% (active) |
| CCCCCN(CCCOC)C(=O)[C@@H](CCC(=O)O)NC(=O)c1ccc(Cl)c(Cl)c1 | 5.05% (inactive) |
| CNC(=O)CN1CCC(Oc2cc3c(Nc4cccc(Cl)c4F)ncnc3cc2OC)CC1 | -53.4% (inactive) |
| OC1(c2ccc(Cl)c(C(F)(F)F)c2)CCN(CCCC(c2ccc(F)cc2)c2ccc(F)cc2)CC1 | -65.8% (inactive) and -91.8% (active) |
| CCCCc1oc2ccc(NS(C)(=O)=O)cc2c1C(=O)c1ccc(OCCCN(CCCC)CCCC)cc1 | -83.6% (active) |
| Cc1sc[n+](CC(=O)c2ccccc2)c1C | 60.9% (inactive) |
| CS(=O)(=O)Nc1cc2occ(NC=O)c(=O)c2cc1Oc1ccccc1 | 15.7% (inactive) |

| SMILES | activity change, negative = inhibition |
| --- | --- |
| Cn1c(COc2ccc(CC3SC(=O)NC3=O)cc2)nc2ccccc2c1=O (stereo not given) | -40.6% (inactive) |
| CC(=O)O[C@H]1Cc2ccccc2N(C(N)=O)c2ccccc21 | 8.82% (inactive) |
| CCOC(=O)[C@@]1(CCCCCCOc2ccc(Cl)cc2)CO1 | 17.5% (inactive) |
| N[C@@H]1[C@@H](O)[C@H](O)[C@@H](CO)O[C@H]1O | 1.35% (inactive) |
| CCC(C(=O)O)c1ccc(N2Cc3ccccc3C2=O)cc1 (stereo not given) | 122% (inactive) |
| Fc1ccc2nc(CCC#Cc3ccccn3)cn2c1 | 1.01% (inactive) |
| O=C(NS(=O)(=O)c1ccc(Br)s1)c1ccc(Cl)cc1Cl | 15.3% (inactive) |
| CN(C)c1ccc(C(=O)NCCCCCCC(=O)NO)cc1 | -59.9% (inactive) and -86.2% (active) and -94.9% (active) |
| C=CC(=O)Nc1cccc(Oc2nc(Nc3ccc(N4CCN(C)CC4)cc3)ncc2Cl)c1 | -59.1% (inactive) |
| CC(C)(C)c1nc(-c2cccc(NS(=O)(=O)c3c(F)cccc3F)c2F)c(-c2ccnc(N)n2)s1 | -88.1% (active) |
| CSc1ccc2c(c1)C(N1CCN(C)CC1)Cc1ccccc1S2 (stereo not given) | -82.4% (active) and -87% (active) and -85.3% (active) |
| CNC(=O)c1c(-c2ccc(F)cc2)oc2cc(N(CCO)S(C)(=O)=O)c(C3CC3)cc12 | 4.4% (inactive) |
| CCCCCC(=O)O[C@]1(C(C)=O)CCC2C3CCC4=CC(=O)CC[C@]4(C)C3CC[C@@]21C (stereo not given in full) | -76.9% (active) |
| O=C1c2cccc(O)c2C(=O)c2c(O)cc(CO)cc21 | -11.5% (inactive) |
| C=C[C@@](C)(/C=C/c1ccc(O)cc1)CCC=C(C)C | 11.8% (inactive) |
| C[C@]12C=CC(=O)C=C1CCC1C2C(=O)C[C@@]2(C)C1CC[C@]2(O)C(=O)CO (stereo not given in full) | -0.495% (inactive) |
| CN([NH2+][O-])C(=O)N[C@@H]1[C@@H](O)[C@H](O)[C@@H](CO)O[C@@H]1O | -1.36% (inactive) |
| CO[C@H]1C(=O)[C@@]2(C)[C@H]([C@@H](OC(=O)c3ccccc3)[C@@]3(O)C[C@H](OC(=O)[C@H](O)[C@@H](NC(=O)OC(C)(C)C)c4ccccc4)C(C)=C1C3(C)C)[C@]1(OC(C)=O)CO[C@@H]1C[C@H]2OC | -82.6% (active) |
| O=C(NCCCCN1CCOCC1)c1cc2ccccc2o1 | 0.553% (inactive) |
| N[C@H](C(=O)O)[C@H](O)c1ccc(O)c(O)c1 | -6.51% (inactive) |
| CC(C)C[C@H](NC(=O)[C@H](CCc1ccccc1)NC(=O)CN1CCOCC1)C(=O)N[C@@H](Cc1ccccc1)C(=O)N[C@@H](CC(C)C)C(=O)[C@@]1(C)CO1 | -76.7% (active) |
| CO/N=C(/C(=O)NC1C(=O)N2C(C(=O)O)=C(C[N+]3(C)CCCC3)CSC12)c1csc(N)n1 (stereo not given) | 6.5% (inactive) |
| COc1ccc(CNc2nc(N3CCC[C@H]3CO)ncc2C(=O)NCc2ncccn2)cc1Cl | -6.59% (inactive) |
| CCCC(=O)O[C@@]1(C(=O)COC(C)=O)CC[C@H]2[C@@H]3C[C@H](F)C4=CC(=O)C=C[C@]4(C)[C@]3(F)[C@H](O)C[C@@]21C | 6.24% (inactive) |
| CN1CCN(c2cccc(Nc3nc4c(-c5ccc(S(C)(=O)=O)cc5)cccn4n3)c2)CC1 | -0.0052% (inactive) |
| Cc1ccc(OCC(O)C(C)NC(C)C)c2c1CCC2 (stereo not given) | 14.3% (inactive) |
| CN1CC[C@H](c2c(O)cc(O)c3c(=O)cc(-c4ccccc4Cl)oc23)[C@H](O)C1 | -83.7% (active) |

| SMILES | activity change, negative = inhibition |
| --- | --- |
| NCC(=O)CCC(=O)OCc1ccccc1 | 16.4% (inactive) |
| O=C(O)C(=O)O.O=C(O)C(=O)O.O=C(O)C(=O)O.[Bi].[Bi] | 12.7% (inactive) |
| CC(=O)N1CCCC1C(=O)O (stereo not given) | 6.22% (inactive) |
| CCCCC(C)(C)[C@H](O)/C=C/[C@H]1[C@H](O)CC(=O)[C@@H]1C/C=C\CCCC(=O)O | 16.3% (inactive) |
| O=C(O)c1cc(=O)c2ccccc2o1 | 5.57% (inactive) and 14.8% (inactive) |
| COc1ccc2c(c1)OCC(Cc1ccc(OC)c(O)c1)C2=O (stereo not given) | -61% (inactive) |
| CC(=O)N1CCN(C)CC1 | 1.18% (inactive) and 9.84% (inactive) |
| Nc1c2c(nc3ccccc13)CCCC2 | -1.53% (inactive) and -2.1% (inactive) |
| CCC(C)n1ncn(-c2ccc(N3CCN(c4ccc(OC[C@H]5CO[C@](Cn6cncn6)(c6ccc(Cl)cc6Cl)O5)cc4)CC3)cc2)c1=O (stereo not given in full) | -63.1% (inactive) and -38.1% (inactive) |
| COc1cc2c(cc1OC)C(=O)CC2 | 4.96% (inactive) |
| CNC(=O)c1ccc(-c2cnc3ncc(Cc4ccc5ncccc5c4)n3n2)cc1F | -3.07% (inactive) |
| COC(=O)Nc1nc2ccc(C(=O)C3CC3)cc2[nH]1 | -35.4% (inactive) |
| O=C1c2ccccc2C(=O)C1c1ccccc1 | -3.55% (inactive) |
| CNC(=O)c1cc(Oc2ccc(NC(=O)Nc3ccc(Cl)c(C(F)(F)F)c3)c(F)c2)ccn1 | -86.3% (active) and -83.6% (active) |
| C[C@H]1CN(C[C@H](Cc2ccccc2)C(=O)NCC(=O)O)CC[C@@]1(C)c1cccc(O)c1 | 4.96% (inactive) |
| Cc1ccc(S(=O)(=O)Nc2nc3ccccc3nc2Nc2ccc3nsnc3c2)cc1 | 1.14% (inactive) |
| COc1cc2c(cc1O)CC[C@@H]1[C@@H]2CC[C@]2(C)[C@@H](O)CC[C@@H]12 | -44.5% (inactive) |
| CC(Cc1ccccc1)(NC(=O)CN)c1ccccc1 (stereo not given) | -47.2% (inactive) and 8.98% (inactive) |
| Cn1ccc2cc3c(cc21)CCN3C(=O)Nc1cccnc1 | 104% (inactive) and 4.22% (inactive) |
| CC(C)n1cnc2c(NCc3ccccc3)nc(NCCCO)nc21 | 0.139% (inactive) |
| CC(C)O.CC(C)O.CC(C)O.[In] | 12.3% (inactive) |
| COc1c2ccoc2nc2c(OC)c(OCC(O)C(C)(C)O)ccc12 (stereo not given) | 7.33% (inactive) |
| COc1c(O)cccc1O | 9.75% (inactive) |
| COC(=O)C1C(O)CCC2CN3CCc4c([nH]c5ccccc45)C3CC21 (stereo not given) | 6.81% (inactive) |
| C[C@H]1O[C@@H](n2cc(F)c(=O)[nH]c2=O)[C@H](O)[C@@H]1O | -95% (active) |
| C[C@@H]([C@@H](O)c1ccc(O)cc1)N1CCC(O)(c2ccccc2)CC1 | 0.328% (inactive) and 9.44% (inactive) |
